Measured values as given in ChEMBL document CHEMBL1961873, “Compounds: GSK PKIS; Assays: Nanosyn kinase panel” (2012).

Key:
[1] = target: Sphingosine kinase 1 (Homo sapiens) (UniProt Q9NYA1); conditions: at 1 µM;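 also: mean SPHK1 inhibition value reported from the GSK PKIS kinase panel screen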
[2] = target: T1, Sphingosine kinase 2 (Homo sapiens) (UniProt Q9NRA0); conditions: at 0.1 µM
T1 sequence (whole entry): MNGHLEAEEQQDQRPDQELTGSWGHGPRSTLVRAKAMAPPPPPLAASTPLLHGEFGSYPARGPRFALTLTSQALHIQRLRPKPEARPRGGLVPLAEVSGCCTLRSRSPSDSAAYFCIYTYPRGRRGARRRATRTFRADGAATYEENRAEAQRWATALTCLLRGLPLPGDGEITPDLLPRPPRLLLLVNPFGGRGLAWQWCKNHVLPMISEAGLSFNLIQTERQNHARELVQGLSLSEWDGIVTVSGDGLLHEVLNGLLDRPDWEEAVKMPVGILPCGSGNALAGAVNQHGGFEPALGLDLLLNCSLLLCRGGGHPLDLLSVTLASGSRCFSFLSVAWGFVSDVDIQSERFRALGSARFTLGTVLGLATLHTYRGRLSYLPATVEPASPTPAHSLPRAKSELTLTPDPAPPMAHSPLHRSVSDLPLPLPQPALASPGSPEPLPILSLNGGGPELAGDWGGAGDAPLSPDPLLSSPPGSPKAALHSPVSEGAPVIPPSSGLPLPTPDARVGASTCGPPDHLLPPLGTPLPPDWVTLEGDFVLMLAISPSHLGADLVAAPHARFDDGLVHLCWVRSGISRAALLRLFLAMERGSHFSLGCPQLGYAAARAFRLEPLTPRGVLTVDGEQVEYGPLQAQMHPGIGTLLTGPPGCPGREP

[3] = target: T1, Sphingosine kinase 2 (Homo sapiens); conditions: at 1 µM
[4] = target: Casein kinase II subunit alpha (Homo sapiens) (UniProt P68400); conditions: at 0.1 µM
Casein kinase II subunit alpha (Homo sapiens), sequence (P68400 whole entry, looked up): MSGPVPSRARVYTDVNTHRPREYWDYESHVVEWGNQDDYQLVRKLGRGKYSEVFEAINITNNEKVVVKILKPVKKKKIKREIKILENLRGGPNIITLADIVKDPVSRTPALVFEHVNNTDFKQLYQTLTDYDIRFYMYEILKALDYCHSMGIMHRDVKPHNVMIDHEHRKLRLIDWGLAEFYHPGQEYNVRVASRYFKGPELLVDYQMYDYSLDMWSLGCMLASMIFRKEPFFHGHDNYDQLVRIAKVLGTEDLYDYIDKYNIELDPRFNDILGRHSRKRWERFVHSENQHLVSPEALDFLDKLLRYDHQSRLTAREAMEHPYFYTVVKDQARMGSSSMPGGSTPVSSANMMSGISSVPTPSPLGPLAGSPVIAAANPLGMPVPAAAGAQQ

[5] = target: Casein kinase II subunit alpha (Homo sapiens) (UniProt P68400); conditions: at 1 µM
[6] = target: T2, Inhibitor of nuclear factor kappa-B kinase subunit alpha (Homo sapiens) (UniProt O15111); conditions: at 0.1 µM
T2 sequence (whole entry): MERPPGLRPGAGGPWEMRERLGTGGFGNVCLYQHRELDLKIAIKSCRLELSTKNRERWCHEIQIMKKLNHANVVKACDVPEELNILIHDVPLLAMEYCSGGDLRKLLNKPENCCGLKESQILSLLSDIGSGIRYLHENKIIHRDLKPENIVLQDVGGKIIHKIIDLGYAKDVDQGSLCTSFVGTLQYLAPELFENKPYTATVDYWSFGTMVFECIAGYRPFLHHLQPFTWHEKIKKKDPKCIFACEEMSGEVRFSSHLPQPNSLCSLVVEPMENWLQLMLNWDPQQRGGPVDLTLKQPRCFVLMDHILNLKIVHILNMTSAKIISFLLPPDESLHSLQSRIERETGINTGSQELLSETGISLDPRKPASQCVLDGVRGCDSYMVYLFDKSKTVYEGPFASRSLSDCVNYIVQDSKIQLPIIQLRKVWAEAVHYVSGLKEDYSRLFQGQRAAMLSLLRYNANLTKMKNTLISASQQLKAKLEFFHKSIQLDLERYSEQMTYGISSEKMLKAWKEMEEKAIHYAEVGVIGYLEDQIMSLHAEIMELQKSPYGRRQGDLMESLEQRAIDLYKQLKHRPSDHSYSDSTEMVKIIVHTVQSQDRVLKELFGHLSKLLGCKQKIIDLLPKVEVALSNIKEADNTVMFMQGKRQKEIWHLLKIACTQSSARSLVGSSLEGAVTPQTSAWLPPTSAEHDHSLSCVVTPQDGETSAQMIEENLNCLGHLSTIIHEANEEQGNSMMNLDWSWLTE

[7] = target: T2, Inhibitor of nuclear factor kappa-B kinase subunit alpha (Homo sapiens); conditions: at 1 µM
[8] = target: T3, Inhibitor of nuclear factor kappa-B kinase subunit beta (Homo sapiens) (UniProt O14920); conditions: at 0.1 µM
T3 sequence (whole entry): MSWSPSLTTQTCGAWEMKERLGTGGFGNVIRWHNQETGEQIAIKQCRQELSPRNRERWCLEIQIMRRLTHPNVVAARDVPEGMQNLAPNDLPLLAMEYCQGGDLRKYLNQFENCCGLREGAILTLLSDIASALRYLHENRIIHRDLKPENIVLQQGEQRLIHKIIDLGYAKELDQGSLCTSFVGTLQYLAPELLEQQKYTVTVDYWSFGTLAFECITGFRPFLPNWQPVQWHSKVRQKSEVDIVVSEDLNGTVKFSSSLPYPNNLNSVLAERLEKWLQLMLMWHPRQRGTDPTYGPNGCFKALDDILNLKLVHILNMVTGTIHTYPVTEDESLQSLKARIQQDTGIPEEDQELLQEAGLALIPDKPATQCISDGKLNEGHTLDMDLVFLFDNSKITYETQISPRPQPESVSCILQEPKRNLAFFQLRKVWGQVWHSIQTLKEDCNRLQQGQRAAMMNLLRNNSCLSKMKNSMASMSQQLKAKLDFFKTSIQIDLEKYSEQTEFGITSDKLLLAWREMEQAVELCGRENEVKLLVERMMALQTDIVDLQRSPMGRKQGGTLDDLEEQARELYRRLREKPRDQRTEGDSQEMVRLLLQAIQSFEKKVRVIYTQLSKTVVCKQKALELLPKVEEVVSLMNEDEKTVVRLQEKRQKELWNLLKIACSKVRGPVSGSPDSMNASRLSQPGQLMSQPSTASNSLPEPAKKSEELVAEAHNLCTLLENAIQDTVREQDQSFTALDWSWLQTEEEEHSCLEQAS

[9] = target: T3, Inhibitor of nuclear factor kappa-B kinase subunit beta (Homo sapiens); conditions: at 1 µM
[10] = target: T4, Inhibitor of nuclear factor kappa-B kinase subunit epsilon (Homo sapiens) (UniProt Q14164); conditions: at 0.1 µM
T4 sequence (whole entry): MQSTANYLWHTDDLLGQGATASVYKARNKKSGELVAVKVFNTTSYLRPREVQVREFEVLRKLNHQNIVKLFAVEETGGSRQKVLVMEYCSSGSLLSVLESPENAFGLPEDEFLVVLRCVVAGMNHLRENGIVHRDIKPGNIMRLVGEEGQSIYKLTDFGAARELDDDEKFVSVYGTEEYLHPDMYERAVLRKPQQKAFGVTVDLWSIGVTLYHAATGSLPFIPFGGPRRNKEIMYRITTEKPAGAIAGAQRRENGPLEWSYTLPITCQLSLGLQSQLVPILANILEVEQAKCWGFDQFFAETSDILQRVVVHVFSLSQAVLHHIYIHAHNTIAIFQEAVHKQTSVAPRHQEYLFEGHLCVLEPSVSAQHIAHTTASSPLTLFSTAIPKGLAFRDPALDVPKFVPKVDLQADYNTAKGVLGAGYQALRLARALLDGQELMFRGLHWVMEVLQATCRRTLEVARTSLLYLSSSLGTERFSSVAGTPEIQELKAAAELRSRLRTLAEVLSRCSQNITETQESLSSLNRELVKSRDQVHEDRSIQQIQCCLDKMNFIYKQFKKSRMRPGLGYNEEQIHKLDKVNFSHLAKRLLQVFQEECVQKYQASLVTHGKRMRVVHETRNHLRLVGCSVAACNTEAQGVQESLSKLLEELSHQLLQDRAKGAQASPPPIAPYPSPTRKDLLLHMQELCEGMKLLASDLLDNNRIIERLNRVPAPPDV

[11] = target: T4, Inhibitor of nuclear factor kappa-B kinase subunit epsilon (Homo sapiens); conditions: at 1 µM
[12] = target: T5, Serine/threonine-protein kinase Nek1 (Homo sapiens) (UniProt Q96PY6); conditions: at 0.1 µM
T5 sequence (whole entry): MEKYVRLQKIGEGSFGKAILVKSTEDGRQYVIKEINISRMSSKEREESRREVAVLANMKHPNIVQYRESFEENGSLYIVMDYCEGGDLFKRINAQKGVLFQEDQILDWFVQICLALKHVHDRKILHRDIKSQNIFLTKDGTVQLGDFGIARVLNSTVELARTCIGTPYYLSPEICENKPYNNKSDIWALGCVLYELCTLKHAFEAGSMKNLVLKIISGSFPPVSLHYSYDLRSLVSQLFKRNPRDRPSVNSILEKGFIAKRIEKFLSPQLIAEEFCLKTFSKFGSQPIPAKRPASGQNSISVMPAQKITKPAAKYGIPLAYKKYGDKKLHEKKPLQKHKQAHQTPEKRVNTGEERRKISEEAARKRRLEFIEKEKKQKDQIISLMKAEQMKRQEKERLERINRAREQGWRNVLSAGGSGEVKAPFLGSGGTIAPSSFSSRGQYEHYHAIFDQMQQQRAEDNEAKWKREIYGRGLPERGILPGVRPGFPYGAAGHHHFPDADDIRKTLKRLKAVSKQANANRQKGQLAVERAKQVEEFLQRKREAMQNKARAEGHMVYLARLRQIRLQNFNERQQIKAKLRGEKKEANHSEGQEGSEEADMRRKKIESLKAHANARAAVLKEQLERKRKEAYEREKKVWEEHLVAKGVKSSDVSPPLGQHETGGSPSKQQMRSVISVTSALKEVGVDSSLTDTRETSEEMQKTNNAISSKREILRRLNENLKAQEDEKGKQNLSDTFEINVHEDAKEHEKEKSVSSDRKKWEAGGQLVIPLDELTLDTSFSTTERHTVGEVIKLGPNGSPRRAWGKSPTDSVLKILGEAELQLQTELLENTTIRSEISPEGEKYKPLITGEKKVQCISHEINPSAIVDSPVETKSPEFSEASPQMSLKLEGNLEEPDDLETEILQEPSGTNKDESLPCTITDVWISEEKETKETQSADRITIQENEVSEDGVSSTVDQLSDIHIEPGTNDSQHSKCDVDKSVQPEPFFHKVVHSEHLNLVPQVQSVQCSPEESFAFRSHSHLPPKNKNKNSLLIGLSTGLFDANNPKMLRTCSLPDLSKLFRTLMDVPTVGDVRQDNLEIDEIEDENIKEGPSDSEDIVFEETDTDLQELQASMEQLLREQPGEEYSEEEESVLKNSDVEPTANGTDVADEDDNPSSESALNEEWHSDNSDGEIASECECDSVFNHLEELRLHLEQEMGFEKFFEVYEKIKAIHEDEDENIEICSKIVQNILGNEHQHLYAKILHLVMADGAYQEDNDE

[13] = target: T5, Serine/threonine-protein kinase Nek1 (Homo sapiens); conditions: at 1 µM
[14] = target: T6, Serine/threonine-protein kinase Nek2 (Homo sapiens) (UniProt P51955); conditions: at 0.1 µM
T6 sequence (whole entry): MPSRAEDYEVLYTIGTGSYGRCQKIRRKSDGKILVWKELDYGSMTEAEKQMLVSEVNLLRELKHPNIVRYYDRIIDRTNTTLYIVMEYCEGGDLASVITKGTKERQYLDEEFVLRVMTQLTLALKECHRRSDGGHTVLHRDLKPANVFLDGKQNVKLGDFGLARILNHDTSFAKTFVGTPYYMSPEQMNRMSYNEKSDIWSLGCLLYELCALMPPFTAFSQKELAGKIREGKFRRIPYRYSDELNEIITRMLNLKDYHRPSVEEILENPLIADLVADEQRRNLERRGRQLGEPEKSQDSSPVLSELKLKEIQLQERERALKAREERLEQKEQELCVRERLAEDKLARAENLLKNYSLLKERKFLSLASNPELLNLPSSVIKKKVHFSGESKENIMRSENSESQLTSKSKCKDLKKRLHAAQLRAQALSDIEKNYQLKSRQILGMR

[15] = target: T6, Serine/threonine-protein kinase Nek2 (Homo sapiens); conditions: at 1 µM
[16] = target: Serine/threonine-protein kinase Nek6 (Homo sapiens) (UniProt Q9HC98); conditions: at 0.1 µM
Serine/threonine-protein kinase Nek6 (Homo sapiens), sequence (Q9HC98 whole entry): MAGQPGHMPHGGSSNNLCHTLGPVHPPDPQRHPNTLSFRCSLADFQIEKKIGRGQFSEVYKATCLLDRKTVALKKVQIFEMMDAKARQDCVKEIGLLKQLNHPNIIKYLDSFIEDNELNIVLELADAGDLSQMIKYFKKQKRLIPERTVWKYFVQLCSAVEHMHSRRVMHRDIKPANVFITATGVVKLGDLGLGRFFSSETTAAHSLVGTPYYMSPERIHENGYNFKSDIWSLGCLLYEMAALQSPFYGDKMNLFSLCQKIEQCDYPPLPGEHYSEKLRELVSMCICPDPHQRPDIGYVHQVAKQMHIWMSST

[17] = target: Serine/threonine-protein kinase Nek6 (Homo sapiens) (UniProt Q9HC98); conditions: at 1 µM
[18] = target: Serine/threonine-protein kinase Nek7 (Homo sapiens) (UniProt Q8TDX7); conditions: at 0.1 µM
Serine/threonine-protein kinase Nek7 (Homo sapiens), sequence (Q8TDX7 whole entry, looked up): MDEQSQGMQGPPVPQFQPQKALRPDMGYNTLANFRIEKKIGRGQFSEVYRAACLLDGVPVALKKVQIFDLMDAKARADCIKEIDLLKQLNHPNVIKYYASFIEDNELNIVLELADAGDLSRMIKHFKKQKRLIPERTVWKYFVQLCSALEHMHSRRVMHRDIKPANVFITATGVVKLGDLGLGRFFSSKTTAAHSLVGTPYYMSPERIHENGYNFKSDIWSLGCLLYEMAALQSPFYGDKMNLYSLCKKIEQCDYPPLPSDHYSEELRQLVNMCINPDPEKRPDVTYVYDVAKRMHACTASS

[19] = target: Serine/threonine-protein kinase Nek7 (Homo sapiens) (UniProt Q8TDX7); conditions: at 1 µM
[20] = target: T7, Serine/threonine-protein kinase Nek9 (Homo sapiens) (UniProt Q8TD19); conditions: at 0.1 µM;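 also: reported value is the mean percent inhibition of NEK9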
T7 sequence (whole entry): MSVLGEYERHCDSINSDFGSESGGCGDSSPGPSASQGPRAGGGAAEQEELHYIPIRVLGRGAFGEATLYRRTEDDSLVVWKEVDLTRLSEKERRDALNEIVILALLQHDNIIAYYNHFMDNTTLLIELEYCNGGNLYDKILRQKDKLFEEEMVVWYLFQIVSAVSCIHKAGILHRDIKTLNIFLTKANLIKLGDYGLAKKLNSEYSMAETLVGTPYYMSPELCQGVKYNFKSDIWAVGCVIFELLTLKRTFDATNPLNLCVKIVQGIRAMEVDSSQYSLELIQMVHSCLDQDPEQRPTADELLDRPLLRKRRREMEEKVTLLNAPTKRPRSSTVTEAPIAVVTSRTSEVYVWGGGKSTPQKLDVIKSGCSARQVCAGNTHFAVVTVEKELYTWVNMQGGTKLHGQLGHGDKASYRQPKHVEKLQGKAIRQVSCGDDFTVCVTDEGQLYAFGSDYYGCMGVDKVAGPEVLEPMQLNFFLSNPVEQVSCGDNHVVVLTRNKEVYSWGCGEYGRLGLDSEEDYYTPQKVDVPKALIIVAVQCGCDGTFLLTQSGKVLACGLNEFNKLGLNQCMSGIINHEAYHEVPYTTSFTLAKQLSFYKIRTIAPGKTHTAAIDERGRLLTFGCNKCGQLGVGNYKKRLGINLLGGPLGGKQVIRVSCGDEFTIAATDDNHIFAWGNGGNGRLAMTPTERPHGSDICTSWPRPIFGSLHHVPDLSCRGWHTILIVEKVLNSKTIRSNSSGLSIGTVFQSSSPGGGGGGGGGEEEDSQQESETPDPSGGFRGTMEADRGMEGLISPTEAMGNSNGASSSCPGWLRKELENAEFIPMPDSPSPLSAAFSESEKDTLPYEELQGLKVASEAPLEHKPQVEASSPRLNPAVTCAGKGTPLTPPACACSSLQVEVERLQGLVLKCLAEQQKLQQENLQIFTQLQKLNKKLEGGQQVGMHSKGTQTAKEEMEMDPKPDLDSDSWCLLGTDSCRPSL

Sphingosine kinase 1 (Homo sapiens), sequence (Q9NYA1 whole entry): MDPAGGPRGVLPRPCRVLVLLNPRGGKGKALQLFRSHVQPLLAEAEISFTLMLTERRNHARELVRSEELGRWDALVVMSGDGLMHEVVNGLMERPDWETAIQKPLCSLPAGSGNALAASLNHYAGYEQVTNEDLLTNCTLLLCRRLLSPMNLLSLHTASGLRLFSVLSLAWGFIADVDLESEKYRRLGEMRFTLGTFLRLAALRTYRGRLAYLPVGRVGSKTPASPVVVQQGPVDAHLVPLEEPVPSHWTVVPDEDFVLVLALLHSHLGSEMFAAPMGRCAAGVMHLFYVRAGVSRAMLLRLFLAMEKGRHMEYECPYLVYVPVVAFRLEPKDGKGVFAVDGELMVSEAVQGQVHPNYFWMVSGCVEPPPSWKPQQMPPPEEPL

Question: What does the source list for `CCOc1nccc2c1nc(-c1nonc1N)n2CC`?
Answer: inhibition [1]: 7.65%; inhibition [2]: -0.3%; inhibition [3]: 0.06%; inhibition [4]: 5.33%; inhibition [5]: 14.6%; inhibition [6]: 2.3%; inhibition [7]: 3.59%; inhibition [8]: 0.86%; inhibition [9]: 5.41%; inhibition [10]: 7.17%; inhibition [11]: 6.4%; inhibition [12]: 5.3%; inhibition [13]: 8.93%; inhibition [14]: 3.98%; inhibition [15]: 7.87%; inhibition [16]: 5.75%; inhibition [17]: 5.08%; inhibition [18]: 2.9%; inhibition [19]: 3.26%; inhibition [20]: 6.44%

Question: What does the source list for `Cc1ccc(NC(=O)CC2CC2)cc1-c1ccc(C(=O)NCC2CC2)cc1`?
Answer: inhibition [1]: -1.09%; inhibition [2]: 0.51%; inhibition [3]: -0.13%; inhibition [4]: 4.55%; inhibition [5]: 8.23%; inhibition [6]: 0.25%; inhibition [7]: 1.31%; inhibition [8]: 3.09%; inhibition [9]: 3.67%; inhibition [10]: 4.09%; inhibition [11]: 3.27%; inhibition [12]: 2.27%; inhibition [13]: 3.32%; inhibition [14]: 3.73%; inhibition [15]: 3.66%; inhibition [16]: 2.7%; inhibition [17]: 0.33%; inhibition [18]: 4.87%; inhibition [19]: 4.36%; inhibition [20]: 5.37%
